The test system of assay [1] is P. falciparum NF54-pfs16-GFP early (I-III) stage gametocytes. Put plainly: relative % inhibition of viable gametocyte number; higher = more gametocytocidal. Conditions: stage: early (I-III) gametocyte, incubation 72 h. Put shortly:
(§1)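 Magnet-isolated NF54 pfs16-GFP gametocytes at early (I/IIa, day 2) or late (day 8) stage were exposed to compound at 5 or 0.5 µM for 72 h at 37°C, 5% CO2, 5% O2, at 10% parasitaemia and 0.1% haematocrit. Elongated GFP objects with MitoTracker Red signal above cut-off were counted as viable by confocal imaging. Relative inhibition was normalised to in-plate vehicle and positive-control wells.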

For assay [2], the system named is P. falciparum NF54-pfs16-GFP late (IV-V) stage gametocytes. The assay is described as above. Conditions: stage: late (IV-V) gametocyte, incubation 72 h. Put shortly: as §1

The text below walks through data of the supplement of paper PMC3842684.

The structures appear in SMILES notation.

As to `O=C(NC1CCN(Cc2ccccc2)CC1)c1cc2nc(-c3ccc(Cl)s3)cc(C(F)(F)F)n2n1`, the relative % inhibition was 3.66% in assay [1] (0.5 µM), -15.9% in assay [1] (5 µM), 21.4% in assay [2] (0.5 µM) and 25% in assay [2] (5 µM).
Regarding `COc1ccc(OC)c(C2C3=C(CC(C)(C)CC3=O)N(c3ccc(Cl)c(Cl)c3)C3=C2C(=O)CC(C)(C)C3)c1`, the relative % inhibition in assay [1] (0.5 µM) is 13.6%; in assay [1] (5 µM), 67.1%; in assay [2] (0.5 µM), 13.8%; in assay [2] (5 µM), 79.2%.
Consider `CC(C)(C)c1ccc(C(=O)Nc2nc3ccccc3s2)cc1`, for which the relative % inhibition in assay [1] (0.5 µM) came to 0.793%; in assay [1] (5 µM), 31%; in assay [2] (0.5 µM), 6.03%; in assay [2] (5 µM), 2.42%.
On to `CCCCCCC(O)(c1ccc(F)cc1)C(CN1CCOCC1)c1ccccc1` (centres undefined), for which the relative % inhibition is -0.0307% in assay [1] (0.5 µM), 47.2% in assay [1] (5 µM), 8.28% in assay [2] (0.5 µM) and 33.1% in assay [2] (5 µM).
In the case of `Cc1cc(NC(=O)c2cccc(C(F)(F)F)c2)n(-c2nc(-c3ccc4c(c3)OCO4)cs2)n1`, the relative % inhibition is -23.4% in assay [1] (0.5 µM), -25.9% in assay [1] (5 µM), 18.8% in assay [2] (0.5 µM) and 10.5% in assay [2] (5 µM).
Consider `FC(F)(F)c1cccc(Nc2nc3ccccc3nc2Nc2cccc(C(F)(F)F)c2)c1`, for which the relative % inhibition was determined as 96.8% in assay [1] (0.5 µM), 102% in assay [1] (5 µM), 105% in assay [2] (0.5 µM) and 103% in assay [2] (5 µM).
For `Clc1ccc2[nH]c3c(NCCCN4CCOCC4)ncnc3c2c1`, in that order: 61.4%, 97.5%, 12.4% and 17.7%.
The like results for `Cc1sc(NC(=O)c2ccco2)c(C(c2cccnc2)N2CCC(Cc3ccccc3)CC2)c1C` (centres undefined) were, in that order, -12.2%, 85.7%, 14.3% and 106%.
The like results for `CC(C)CNC(=O)c1c(N)n(CCc2ccccc2F)c2nc3ccccc3nc12` were, in that order, -1.27%, 3.8%, 3.01% and 8.27%.
In the case of `Cc1cc(N(C)C)nc(Nc2ccc(NC(=O)Nc3ccccc3)cc2)n1`, the relative % inhibition was 24.5% in assay [1] (0.5 µM), 8.02% in assay [1] (5 µM), 24% in assay [2] (0.5 µM) and 1.55% in assay [2] (5 µM).
The like results for `c1ccc(C2=Nc3ccccc3N=C(c3ccccc3)c3ccccc32)cc1` were, in that order, 35.8%, 101%, 15.2% and 47.2%.
